Targets with a hit are over-represented here; the source holds about 7,900 in all. About 0.6% of all pairs of compound and target were hits. Unmarked numbers belong to inactive results.
Legend:
Assay in all cases: log2 fold change, soluble protein after heating vs DMSO (PISA); higher = thermal stabilisation; K562 cells, 10 uM, 30 min; active = over 0.2 and 3.5 SD of the protein, either way, in both replicates (recomputed)
[1] = compound: COC1=CC=C(C=C1)CN2C=CC3=C2C=C(C=C3)C(=O)NO
In short: (§1)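 K562 cells at 2×10^6 cells/mL were exposed to 10 μM compound for 30 min, then aliquots were heated for 3 min across 48°C-58°C, pooled, and extracted in PBS containing 0.5% NP-40 at 4°C. The supernatant after 21,000xg for 90 min was taken as soluble protein and measured by TMTpro 16plex LC-MS/MS with channel sums equalised. Thermal stability is reported relative to control samples, with values from duplicates. Fold changes are given on a log2 scale.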

filanesib = compound: CON(C)C(=O)N1N=C(c2cc(F)ccc2F)S[C@@]1(CCCN)c1ccccc1 [filanesib]
In short: as §1

zotarolimus = compound: CO[C@H]1C[C@@H]2CC[C@@H](C)[C@@](O)(O2)C(=O)C(=O)N2CCCC[C@H]2C(=O)O[C@H]([C@H](C)C[C@@H]2CC[C@H](n3cnnn3)[C@H](OC)C2)CC(=O)[C@H](C)/C=C(\C)[C@@H](O)[C@@H](OC)C(=O)[C@H](C)C[C@H](C)/C=C/C=C/C=C/1C [zotarolimus]
In short: as §1

alisertib = compound: COc1cc(Nc2ncc3c(n2)-c2ccc(Cl)cc2C(c2c(F)cccc2OC)=NC3)ccc1C(=O)O [alisertib]
In short: as §1

[2] = compound: COc1cc2nc(-c3cc(F)ccc3O)nc(N[C@@H]3CNC[C@H]3C(C)(C)O)c2cc1OC
In short: as §1

[3] = compound: COc1cccc2cc(-c3nc([C@H]4CC[C@H](C(=O)O)CC4)n4ncnc(N)c34)[nH]c12
In short: as §1

lapatinib = compound: CS(=O)(=O)CCNCc1ccc(-c2ccc3ncnc(Nc4ccc(OCc5cccc(F)c5)c(Cl)c4)c3c2)o1 [lapatinib]
In short: as §1

pictilisib = compound: CS(=O)(=O)N1CCN(Cc2cc3nc(-c4cccc5[nH]ncc45)nc(N4CCOCC4)c3s2)CC1 [pictilisib]
In short: as §1

[4] = compound: CS(=O)(=O)c1ccc(-c2cnc(N)c(C(=O)Nc3ccccc3)n2)cc1
In short: as §1

crizotinib = compound: C[C@@H](Oc1cc(-c2cnn(C3CCNCC3)c2)cnc1N)c1c(Cl)ccc(F)c1Cl [crizotinib]
In short: as §1

[5] = compound: C[C@@H]1COCCN1C2=NC(=NC(=C2)C3(CC3)S(=O)(=O)C)C4=C5C=CNC5=CC=C4
In short: as §1

[6] = compound: C[C@H](C1=CC=C(C=C1)C(=O)NC2=C3C=CNC3=NC=C2)N
In short: as §1

duvelisib = compound: C[C@H](Nc1ncnc2nc[nH]c12)c1cc2cccc(Cl)c2c(=O)n1-c1ccccc1 [duvelisib]
In short: as §1

gandotinib = compound: Cc1cc(Nc2cc(CN3CCOCC3)c3nc(C)c(Cc4ccc(Cl)cc4F)n3n2)n[nH]1 [gandotinib]
In short: as §1

tozasertib = compound: Cc1cc(Nc2cc(N3CCN(C)CC3)nc(Sc3ccc(NC(=O)C4CC4)cc3)n2)n[nH]1 [tozasertib]
In short: as §1

[7] = compound: Cc1cc(SCc2sc(-c3ccc(C(F)(F)F)cc3)nc2C)ccc1OCC(=O)O
In short: as §1

doramapimod = compound: Cc1ccc(-n2nc(C(C)(C)C)cc2NC(=O)Nc2ccc(OCCN3CCOCC3)c3ccccc23)cc1 [doramapimod]
In short: as §1

ispinesib = compound: Cc1ccc(C(=O)N(CCCN)[C@@H](c2nc3cc(Cl)ccc3c(=O)n2Cc2ccccc2)C(C)C)cc1 [ispinesib]
In short: as §1

gefitinib = compound: COc1cc2ncnc(Nc3ccc(F)c(Cl)c3)c2cc1OCCCN1CCOCC1 [gefitinib]
In short: as §1

idasanutlin = compound: COc1cc(C(=O)O)ccc1NC(=O)[C@@H]1N[C@@H](CC(C)(C)C)[C@](C#N)(c2ccc(Cl)cc2F)[C@H]1c1cccc(Cl)c1F [idasanutlin]
In short: as §1

UniProt O14936, sequence (O14936 whole entry, looked up): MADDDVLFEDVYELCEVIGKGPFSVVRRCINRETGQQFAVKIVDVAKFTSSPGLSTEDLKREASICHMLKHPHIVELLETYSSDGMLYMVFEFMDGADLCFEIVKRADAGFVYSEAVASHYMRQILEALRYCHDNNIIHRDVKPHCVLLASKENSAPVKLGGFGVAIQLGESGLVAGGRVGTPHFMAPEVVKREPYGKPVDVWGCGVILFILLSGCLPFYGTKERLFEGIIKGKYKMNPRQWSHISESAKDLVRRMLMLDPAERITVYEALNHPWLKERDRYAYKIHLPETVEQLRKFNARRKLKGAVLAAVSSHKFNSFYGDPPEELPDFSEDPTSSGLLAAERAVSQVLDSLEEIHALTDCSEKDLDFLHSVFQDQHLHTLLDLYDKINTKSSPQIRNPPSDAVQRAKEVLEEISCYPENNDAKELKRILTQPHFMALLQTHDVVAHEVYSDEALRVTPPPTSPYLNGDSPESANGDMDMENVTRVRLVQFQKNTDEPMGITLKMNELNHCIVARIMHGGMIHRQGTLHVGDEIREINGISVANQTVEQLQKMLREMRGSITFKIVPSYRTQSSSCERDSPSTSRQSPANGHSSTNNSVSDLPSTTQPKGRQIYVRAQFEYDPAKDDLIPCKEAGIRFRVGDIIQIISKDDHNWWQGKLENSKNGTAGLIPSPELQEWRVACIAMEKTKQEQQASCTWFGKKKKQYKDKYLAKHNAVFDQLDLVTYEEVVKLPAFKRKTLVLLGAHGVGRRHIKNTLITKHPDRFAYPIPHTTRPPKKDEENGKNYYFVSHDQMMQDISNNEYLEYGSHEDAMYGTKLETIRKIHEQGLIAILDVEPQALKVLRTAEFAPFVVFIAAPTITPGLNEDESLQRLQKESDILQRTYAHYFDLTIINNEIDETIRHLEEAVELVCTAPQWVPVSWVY
UniProt Q9UJA2, sequence (Q9UJA2 whole entry, looked up): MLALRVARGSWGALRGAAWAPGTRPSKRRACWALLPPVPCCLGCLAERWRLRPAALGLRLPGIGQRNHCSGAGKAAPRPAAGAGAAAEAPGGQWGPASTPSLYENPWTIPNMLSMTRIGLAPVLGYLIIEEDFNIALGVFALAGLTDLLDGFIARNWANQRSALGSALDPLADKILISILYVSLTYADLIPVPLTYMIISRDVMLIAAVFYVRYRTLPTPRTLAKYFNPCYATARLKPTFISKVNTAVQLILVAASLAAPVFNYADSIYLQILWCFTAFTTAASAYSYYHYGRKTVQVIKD
UniProt Q5T655, sequence (Q5T655 whole entry, looked up): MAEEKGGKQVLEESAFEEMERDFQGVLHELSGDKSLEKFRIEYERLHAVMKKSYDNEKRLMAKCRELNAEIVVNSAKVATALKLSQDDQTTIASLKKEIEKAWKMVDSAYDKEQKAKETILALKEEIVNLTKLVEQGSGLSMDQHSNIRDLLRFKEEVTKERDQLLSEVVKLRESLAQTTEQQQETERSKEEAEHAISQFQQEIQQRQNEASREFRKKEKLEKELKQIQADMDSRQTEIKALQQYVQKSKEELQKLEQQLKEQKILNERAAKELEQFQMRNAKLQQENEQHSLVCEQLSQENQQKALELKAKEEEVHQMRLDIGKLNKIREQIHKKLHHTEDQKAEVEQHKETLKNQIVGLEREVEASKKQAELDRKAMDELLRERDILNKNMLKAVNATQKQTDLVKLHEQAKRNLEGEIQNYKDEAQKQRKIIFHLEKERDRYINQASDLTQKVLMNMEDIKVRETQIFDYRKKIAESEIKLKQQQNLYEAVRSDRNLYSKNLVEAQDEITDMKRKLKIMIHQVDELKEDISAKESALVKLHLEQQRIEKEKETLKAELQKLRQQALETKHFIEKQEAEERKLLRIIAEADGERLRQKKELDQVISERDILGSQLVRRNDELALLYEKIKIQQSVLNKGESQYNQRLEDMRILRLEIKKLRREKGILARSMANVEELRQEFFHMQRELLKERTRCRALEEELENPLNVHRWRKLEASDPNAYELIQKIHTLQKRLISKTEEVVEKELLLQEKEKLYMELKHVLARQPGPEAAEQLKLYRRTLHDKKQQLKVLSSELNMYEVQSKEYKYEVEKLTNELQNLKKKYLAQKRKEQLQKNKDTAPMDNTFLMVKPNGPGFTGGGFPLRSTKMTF
UniProt Q6UUV7, sequence (Q6UUV7 whole entry, looked up): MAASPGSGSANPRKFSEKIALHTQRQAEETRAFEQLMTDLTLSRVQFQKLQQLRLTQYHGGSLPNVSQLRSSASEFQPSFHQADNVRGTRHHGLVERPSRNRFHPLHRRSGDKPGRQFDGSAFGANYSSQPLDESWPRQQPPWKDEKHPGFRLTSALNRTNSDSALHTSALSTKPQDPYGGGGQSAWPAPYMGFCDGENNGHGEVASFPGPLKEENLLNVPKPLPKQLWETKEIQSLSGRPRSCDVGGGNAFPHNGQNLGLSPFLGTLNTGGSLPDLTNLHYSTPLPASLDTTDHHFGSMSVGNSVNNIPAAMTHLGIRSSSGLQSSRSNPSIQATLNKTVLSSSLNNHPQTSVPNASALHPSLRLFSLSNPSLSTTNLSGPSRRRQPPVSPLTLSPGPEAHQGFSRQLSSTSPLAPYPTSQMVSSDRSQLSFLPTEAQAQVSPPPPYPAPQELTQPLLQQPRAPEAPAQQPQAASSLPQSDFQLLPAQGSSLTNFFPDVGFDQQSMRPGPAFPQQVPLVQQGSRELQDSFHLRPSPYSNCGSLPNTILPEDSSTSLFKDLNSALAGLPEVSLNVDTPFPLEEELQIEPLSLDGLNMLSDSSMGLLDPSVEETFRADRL
UniProt Q8WUD6, sequence (Q8WUD6 whole entry, looked up): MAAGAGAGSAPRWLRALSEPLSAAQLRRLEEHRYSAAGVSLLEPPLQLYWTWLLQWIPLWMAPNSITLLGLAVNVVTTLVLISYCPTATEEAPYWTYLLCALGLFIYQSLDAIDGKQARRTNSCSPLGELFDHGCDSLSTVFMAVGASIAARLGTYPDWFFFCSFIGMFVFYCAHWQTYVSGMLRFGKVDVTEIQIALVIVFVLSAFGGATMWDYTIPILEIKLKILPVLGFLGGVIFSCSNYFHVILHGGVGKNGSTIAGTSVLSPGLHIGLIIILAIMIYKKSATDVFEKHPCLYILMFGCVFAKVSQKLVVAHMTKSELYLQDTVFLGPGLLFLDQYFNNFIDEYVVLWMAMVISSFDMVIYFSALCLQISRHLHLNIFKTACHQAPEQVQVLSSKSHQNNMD
UniProt Q15417, sequence (Q15417 whole entry, looked up): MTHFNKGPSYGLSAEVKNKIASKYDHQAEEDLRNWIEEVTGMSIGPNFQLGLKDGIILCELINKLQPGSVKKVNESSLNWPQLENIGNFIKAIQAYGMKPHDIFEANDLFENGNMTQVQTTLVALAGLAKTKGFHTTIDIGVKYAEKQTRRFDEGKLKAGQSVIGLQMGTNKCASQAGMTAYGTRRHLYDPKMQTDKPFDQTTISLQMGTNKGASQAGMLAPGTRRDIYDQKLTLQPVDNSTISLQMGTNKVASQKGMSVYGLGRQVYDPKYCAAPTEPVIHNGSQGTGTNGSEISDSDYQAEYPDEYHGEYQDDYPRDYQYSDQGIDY
UniProt P55210, sequence (P55210 whole entry, looked up): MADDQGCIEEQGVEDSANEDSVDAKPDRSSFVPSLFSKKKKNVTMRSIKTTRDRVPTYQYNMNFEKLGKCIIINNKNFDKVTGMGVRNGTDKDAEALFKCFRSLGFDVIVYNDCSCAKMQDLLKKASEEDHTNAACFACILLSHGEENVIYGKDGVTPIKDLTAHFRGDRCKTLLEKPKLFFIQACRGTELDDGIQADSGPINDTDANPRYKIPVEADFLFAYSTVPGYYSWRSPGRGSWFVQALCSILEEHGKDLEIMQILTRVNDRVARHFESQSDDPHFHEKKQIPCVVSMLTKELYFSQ
UniProt Q70SY1, sequence (Q70SY1 whole entry, looked up): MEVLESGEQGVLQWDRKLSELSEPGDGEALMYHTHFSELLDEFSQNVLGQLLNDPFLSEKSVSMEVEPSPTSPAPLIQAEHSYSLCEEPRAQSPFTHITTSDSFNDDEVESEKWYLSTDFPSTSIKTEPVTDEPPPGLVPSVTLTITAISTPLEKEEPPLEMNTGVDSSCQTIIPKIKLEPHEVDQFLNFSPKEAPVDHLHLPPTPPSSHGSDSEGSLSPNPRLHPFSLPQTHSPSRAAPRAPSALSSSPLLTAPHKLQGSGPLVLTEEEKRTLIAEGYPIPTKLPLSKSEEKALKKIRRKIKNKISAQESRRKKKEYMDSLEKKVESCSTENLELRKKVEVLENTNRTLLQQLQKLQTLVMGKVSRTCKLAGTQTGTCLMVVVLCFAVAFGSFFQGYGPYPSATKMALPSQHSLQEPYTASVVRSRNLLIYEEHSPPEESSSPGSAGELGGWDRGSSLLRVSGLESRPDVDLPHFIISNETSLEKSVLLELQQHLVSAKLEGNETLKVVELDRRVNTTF
UniProt Q9H257, sequence (Q9H257 whole entry, looked up): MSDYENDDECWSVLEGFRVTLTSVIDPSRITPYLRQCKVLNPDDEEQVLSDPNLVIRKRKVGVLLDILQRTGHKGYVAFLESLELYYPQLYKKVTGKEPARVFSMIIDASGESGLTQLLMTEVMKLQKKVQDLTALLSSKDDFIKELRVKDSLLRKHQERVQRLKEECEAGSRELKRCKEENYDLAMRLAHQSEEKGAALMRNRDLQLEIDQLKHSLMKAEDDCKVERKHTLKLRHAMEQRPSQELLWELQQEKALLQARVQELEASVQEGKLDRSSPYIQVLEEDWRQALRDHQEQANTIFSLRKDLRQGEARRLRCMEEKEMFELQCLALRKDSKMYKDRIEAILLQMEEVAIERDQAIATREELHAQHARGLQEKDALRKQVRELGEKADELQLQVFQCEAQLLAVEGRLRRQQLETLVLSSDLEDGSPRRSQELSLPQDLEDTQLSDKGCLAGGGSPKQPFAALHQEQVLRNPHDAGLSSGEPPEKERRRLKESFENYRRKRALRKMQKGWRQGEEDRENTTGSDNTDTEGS
UniProt Q96F85, sequence (Q96F85 whole entry, looked up): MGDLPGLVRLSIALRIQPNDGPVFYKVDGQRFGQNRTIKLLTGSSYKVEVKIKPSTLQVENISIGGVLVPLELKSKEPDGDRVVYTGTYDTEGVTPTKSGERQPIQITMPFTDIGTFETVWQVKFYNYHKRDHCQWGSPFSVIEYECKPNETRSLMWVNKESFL

| Target | log2 fold change [1] | log2 fold change (filanesib) | log2 fold change (zotarolimus) | log2 fold change (alisertib) | log2 fold change [2] | log2 fold change [3] | log2 fold change (lapatinib) | log2 fold change (pictilisib) | log2 fold change [4] | log2 fold change (crizotinib) | log2 fold change [5] | log2 fold change [6] | log2 fold change (duvelisib) | log2 fold change (gandotinib) | log2 fold change (tozasertib) | log2 fold change [7] | log2 fold change (doramapimod) | log2 fold change (ispinesib) | log2 fold change (gefitinib) | log2 fold change (idasanutlin) |
| --- | --- | --- | --- | --- | --- | --- | --- | --- | --- | --- | --- | --- | --- | --- | --- | --- | --- | --- | --- | --- |
| CCM2 isoform 2 (UniProt Q9BSQ5) | -0.093 | 0.026 | 0.057 | -0.04 | 0.154 | 0.056 | 0.006 | 0.022 | 0.088 | -0.022 | -0.016 | 0.003 | -0.02 | 0.026 | 0.132 | -0.067 | 0.013 | -0.043 |  |  |
| CRLS1 (UniProt Q9UJA2) | 0.044 | -0.125 | 0.005 | -0.071 | -0.229 | 0.075 | 0.046 | -0.029 | -0.228 | 0.02 |  | -0.047 | -0.025 | -0.083 | 0 | 0.05 | 0.023 |  | 0.021 |  |
| COMMD1 (UniProt Q8N668) | 0.054 | 0.06 |  | -0.151 | 0.029 | -0.04 | -0.029 | 0.006 | -0.108 | -0.022 | -0.092 |  |  | 0.42 (active) | -0.049 |  | 0.009 | -0.112 | -0.01 |  |
| CENPE (UniProt Q02224) | -0.355 | 0.445 | 0.288 |  | -0.068 |  | 0.024 | 0.048 | 0.231 | -0.018 |  | -0.908 | -0.563 | 0.052 | -0.155 | 0.24 | 0.108 | -0.321 |  | -0.407 |
| CAB39L (UniProt Q9H9S4) | -0.063 | -0.07 |  |  | 0.07 |  | 0.057 | 0.029 | 0.13 | 0.036 | -0.01 |  | -0.014 | 0.448 (active) | 0.03 | 0.053 | 0.024 | -0.031 |  | -0.052 |
| CNRIP1 (UniProt Q96F85) |  |  |  | 0.075 | 0.282 | -0.223 | 0.054 |  |  |  | 0.209 |  |  |  |  |  |  | -0.147 | 0.002 |  |
| CAD (UniProt H7BZB3) |  |  |  |  |  |  |  |  |  |  |  |  |  |  |  |  |  |  |  | -0.006 |
| CASP7 isoform 3 (UniProt P55210) |  |  |  |  |  |  |  | 0.234 |  |  | 0.3 |  | -0.024 | -0.155 |  | -0.271 |  |  | 0.282 |  |
| CCDC187, A0A1W2PQX5 |  |  |  |  |  |  |  | 0.191 |  |  | -0.042 |  |  | -0.352 |  |  |  | 0.274 | -0.312 | -0.051 |
| CCND3 (UniProt P30281) |  |  | -0.035 | -0.043 | -0.276 | 0.012 | 0.083 | 0.03 |  |  | -0.271 | 0.096 | 0.014 | -0.027 | -0.058 | 0.058 |  | -0.116 |  | -0.036 |
| CFAP58 (UniProt Q5T655) |  |  |  | -0.156 | 0 | 0.032 | 0.001 | 0.122 |  |  |  |  |  | -0.011 |  |  |  | -0.165 |  |  |
| CDK19 (UniProt Q9BWU1) |  | 0.154 | -0.069 | 0.234 | 0.138 | -0.045 | -0.192 | 0.073 | 0.042 |  | 0.03 | 0.401 | -0.089 | -0.051 | -0.197 | 0.034 |  | 0.291 | -0.095 | -0.161 |
| CARD9 (UniProt Q9H257) | -0.062 |  |  |  |  |  |  |  |  | -0.023 |  |  |  |  |  |  | 0.135 | -0.398 |  | 0.169 |
| CFAP47 (UniProt Q6ZTR5) |  |  |  |  | 0.031 |  | -0.106 |  |  |  | 0.099 |  | -0.027 |  |  | -0.302 |  |  |  | -0.496 |
| CKS2 (UniProt P33552) |  |  |  | -0.029 | 0.184 | 0.14 | -0.036 | -0.666 |  |  |  |  | 0.01 | -0.272 | -0.094 | -0.038 |  |  | 0.093 | 0.193 |
| CNN3 (UniProt Q15417) |  | -0.006 | 0.005 | -0.031 | 0.111 | -0.026 | -0.032 | 0.04 | 0.044 |  | 0.075 | -0.066 | -0.02 | -0.1 | 0.069 | 0.15 |  |  | 0.026 | -0.04 |
| COMMD3-BMI1 (UniProt R4GMX3) |  | -0.08 | -0.12 |  | 0.519 (active) |  | -0.445 | 0.135 | 0.074 |  | -0.031 | 0.019 |  | -0.011 | -0.048 |  |  |  | -0.029 | 0.093 |
| CSNK1A1 isoform 3 (UniProt P48729) |  |  |  |  | -0.006 | 0.091 | 0.129 |  |  |  |  |  |  |  |  |  |  |  |  |  |
| CREB3L2 (UniProt Q70SY1) | 0.584 |  | 0.042 | -0.022 |  | 0.176 |  |  |  | 0.098 | -0.076 | -0.26 |  |  | -0.132 |  | 0.128 | -0.342 | -0.154 | 0.045 |
| CRTC3 (UniProt Q6UUV7) |  | 0.015 | -0.059 | 0.202 | -0.86 (active) | -0.107 | 0.078 |  | -0.004 |  | 0.177 | 0.071 |  |  | -0.121 |  |  | 0.129 |  |  |
| C5orf30 (UniProt Q96GV9) |  |  |  |  | -0.094 |  | -0.21 |  |  |  | 0.352 |  |  |  | -0.24 |  |  |  |  | 0.022 |
| CHPT1 (UniProt Q8WUD6) |  | -0.345 | -0.017 | -0.136 | -0.009 | -0.015 | 0.159 | -0.096 | 0.064 |  | -0.07 | 0.023 | 0.025 | 0.038 | -0.016 | 0.015 |  | -1.09 (active) | 0.013 | -0.018 |
| CA1 (UniProt E5RIF9) |  |  |  |  |  |  |  |  |  |  | -0.134 |  | 0.055 |  | -0.153 | -0.613 |  |  |  |  |
| CLN3 (UniProt Q13286) | 0.008 |  | -0.1 | 0 | 0.08 | 0.139 | -0.059 |  |  | -0.327 | 0.066 | 0.071 | 0.096 |  | -0.006 | -0.085 | -0.047 | -0.307 | -0.028 |  |
| CLCN5 isoform 2 (UniProt P51795) | -0.011 |  | -0.004 |  |  |  |  |  |  | -0.321 |  | -0.123 | 0.188 | -0.083 | 0.122 | -0.049 | -0.03 | -0.419 (active) | 0.011 |  |
| CEBPZOS (UniProt A8MTT3) | 0.111 |  |  | -0.014 | -0.085 | 0.098 | -0.037 | -0.045 |  | 0.26 (active) |  |  | 0.055 | -0.189 | -0.031 | -0.013 | 0.066 | 0.016 | 0.004 | -0.021 |
| CASK (UniProt O14936) | 0.046 |  |  |  |  |  |  |  |  |  |  |  | 0.049 |  |  | -0.039 | 0.034 |  |  | -0.031 |
| CCNL1 (UniProt Q9UK58) |  |  |  | 0.119 |  | 0.167 |  |  |  |  |  |  |  |  |  |  |  |  |  |  |
| CCNT2 (UniProt O60583) |  | 0.102 |  | 0.039 | -0.291 | -0.131 | 0.085 | 0.121 | -0.226 |  | -0.148 |  | -0.107 | -0.065 | -0.291 | 0.047 |  | -0.147 | 0.163 | 0.143 |
